This note sets out measurements from PubChem BioAssay (NCI).

About 79,000 compounds went through this panel and 15% of them were active in at least one assay; those are over-represented in the sample as a whole. Unmarked numbers belong to inactive results. Calls of active or inactive are those of the source. Rule as the data show it: active = growth inhibition above about 70%; inactive = the rest.

The nature of this experiment: NCI Yeast Anticancer Drug Screen. Data for the rad50 strain (AID 155).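 Also: 0% = growth of vehicle-only cultures of the same strain.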 Particulars: S. cerevisiae rad50 strain growth inhibition; at 50.0 µM; stronger effect = higher value. Summed up: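 Inhibition values express reduced yeast growth in compound-treated cultures relative to vehicle-treated controls.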
Take `O=c1c2c(nc3n1CCC3)OC(c1ccccc1)C2` (stereo not given): the growth inhibition was 0.4%.

For `C1CCC2C(C1)CCCC2NC1=NCCO1` (stereo not given), the growth inhibition was 1.75%.

As to `O=C1/C(=C/C=C/c2ccccc2)CCC1CNc1ccc(Br)cc1` (stereo not given), the growth inhibition was -20.2%.

Turning to `COC1OC(CS(=O)(=O)O)C(O)C(O)C1O` (stereo not given), the growth inhibition is -44.5%.

As to `Cc1ccc(S(=O)(=O)[N-]C2C(=O)c3ccccc3C(=O)C2[n+]2cccc(C(N)=O)c2)cc1` (stereo not given), the growth inhibition is -1.75%.

For `O=C(Nc1ccc(Cl)c(Cl)c1)c1ccc(C(=O)Nc2ccc(Cl)c(Cl)c2)cc1`, the growth inhibition is 8.35%.

As for `NC(=S)NCc1ccccc1C(O)c1ccccc1` (stereo not given), the growth inhibition is 18.8%.

`FC(F)(c1nn[nH]n1)C(F)(F)C(F)(F)c1nn[nH]n1`: the growth inhibition is -6.8%.

As to `Clc1cccc(N2CCN(CCN3CCc4c([nH]c5ccccc45)C3c3cccnc3)CC2)c1` (stereo not given), the growth inhibition was 2.2%.

In the case of `C(#Cc1ccccc1)SC1=C(c2ccccc2)S/C(=C(\SC#Cc2ccccc2)c2ccccc2)S1`, the growth inhibition was 9.6%.

Turning to `CCOC(=O)/C(C)=C/CC1=C(O)c2ccccc2C(=O)C1=O`, the growth inhibition was 7.3%.

With `CCN(CC)c1ncnc2c1nc(C)n2Nc1ccccc1`, the growth inhibition is 13.7%.

Regarding `CC(=O)c1ccc(NC(=O)/C(=N\NC(N)=O)C(C#N)CC(C)(C)C=O)cc1` (stereo not given), the growth inhibition is 29.3%.

Regarding `O=C(COc1cccc(Cl)c1)Nc1ccc(C(=O)CCl)cc1`, the growth inhibition was 23.9%.

On to `O=c1c[n+](-c2ccccc2)[nH]o1`, for which the growth inhibition is 41.2%.

For `CC1(C)CC(=O)C(/C(=N/NC(=S)NN)C(=O)Nc2nc3ccc([N+](=O)[O-])cc3s2)C(=O)C1`, the growth inhibition is 35.8%.

As for `CCC(C#N)(c1ccccc1)N(CCc1ccccc1)C(=O)c1ccccc1` (stereo not given), the growth inhibition was -5.8%.

In the case of `Cc1cccc(C(=O)C(O)c2cccc(C)n2)n1` (stereo not given), the growth inhibition is 7.75%.

Consider `CC[N+](CC)(CC)C[Si](C)(C)C`, for which the growth inhibition was 5.05%.

Turning to `Cc1ccc(NC(=O)NCCCN2CCOCC2)cc1NC(=O)NCCCN1CCOCC1`, the growth inhibition was -11.8%.

As for `C/C(=N/N(C)C)c1ccc(C)cc1`, the growth inhibition is 20.3%.

For the molecule `CC(=O)Nc1ccc2cc(-c3ccc(Cl)cc3)c3nnnn3c2n1`, the growth inhibition is 14.3%.

For `Cc1cnoc1/N=C1\C=C(Nc2oncc2C)C(=O)c2ccccc21`, the growth inhibition was -14.7%.

`O=C1/C(=C\c2ccc(O)cc2)CCC/C1=C/c1ccc(Cl)c(Cl)c1`: the growth inhibition was -0.5%.

For `COC(=O)[C@H](Cc1c[nH]c2ccccc12)NP(=O)(OCCC#N)OCC1OC(n2cc(C)c(=O)[nH]c2=O)CC1N=[N+]=[N-]` (stereo not given in full), the growth inhibition is -13.6%.

On to `CC(=O)Nc1ccc(/C=N/NC(=O)/C=C/c2ccccc2)cc1`, for which the growth inhibition was -7.15%.

As for `CSc1nc(=O)cc(N)n1C`, the growth inhibition is 1.65%.

`O=C(O)c1cc(Cl)ccc1-c1ccc(Cl)cc1C(=O)Nc1ccc2c(c1)Cc1ccccc1-2`: the growth inhibition was 91.3% (active).

For the molecule `CC(=O)O[C@H]1CC[C@@]2(C)[C@@H](CC[C@@H]3[C@@H]2CC[C@]2(C)[C@@H](C(=O)CCC(F)(F)F)CC[C@@H]32)C1`, the growth inhibition was 16.9%.

For the molecule `OCc1c(-c2ccc(Cl)cc2)c(-c2ccc(Cl)cc2)c2n1CCC2`, the growth inhibition was -0.65%.

`C/C(CC(C)C)=N\NC(=O)Nc1ccccc1Cl`: the growth inhibition is 4.5%.

On to `O=C(NCCNCCNC(=O)C(F)(F)F)C(F)(F)F`, for which the growth inhibition is -9.75%.

For `CC1(Br)CP(=O)(c2ccccc2)CC1Br` (stereo not given), the growth inhibition is -9.2%.

For the molecule `COc1ccc2cc(C(=O)c3ccccc3)c(=O)oc2c1`, the growth inhibition is -0.1%.

As for `CCOC(CCCl)c1ccc(C)cc1` (stereo not given), the growth inhibition is -25.2%.

For `Cc1csc2nc3[nH]ncc3c(=O)n12`, the growth inhibition is -21.6%.

`CCCCCCCCCCCC(=O)c1c(O)cccc1O`: the growth inhibition is -10.1%.

With `CC(=O)N1c2ccccc2S(=O)(=O)c2ccccc21`, the growth inhibition was 1.6%.

`CC(=O)OC1CCCCCCC1`: the growth inhibition is -13.2%.

Turning to `COc1ccc2c(NCCCCCCNc3c4ccccc4nc4cc(OC)ccc34)c3ccccc3nc2c1`, the growth inhibition was 89.9% (active).
